# Screening data from PubChem BioAssay.
# CHO-K1 Ca PAM – counter-screen for M1 PAMs: effect in parental CHO-K1 cells | ATP EC20, Fluo-8 calcium fluorescence; 0% at ATP EC20, 100% at ATP max | activation, % at 3 µM | 0.02% of 360,000 active;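 active means activation above the run cutoff, the mean activation of all test compounds plus 3 SD, cut at about 40% in these data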;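 further: peak over basal fluorescence ratio in a 140 s read after ATP addition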
# CHO-K1 Ca antag – counter-screen for M1 antagonists: effect in parental CHO-K1 cells; ATP-induced calcium, Fluo-8 fluorescence; inhibition, % at 3 µM; 0.6% of 360,000 active;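 active means inhibition above a per-plate cutoff, the plate's mean sample inhibition plus 3 SD, cut at about 24% in these data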;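 further: 0% = DMSO plus EC80 ATP and 100% = DMSO alone without ATP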
# CHRM1 agonist – activates human CHRM1 receptor; 0.33% of 360,000 active; activation, % at 3 µM; CHO-K1 hM1, Fluo-8 calcium fluorescence, agonist mode; 0% DMSO, 100% acetylcholine EC100; AID 588814; P11229;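 active means activation above the run's mean compound activation plus 3 SD, cut at about 16% in these data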;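 further: peak over basal fluorescence ratio within a 140 s kinetic read after compound addition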
# Target sequence (P11229 whole entry, looked up): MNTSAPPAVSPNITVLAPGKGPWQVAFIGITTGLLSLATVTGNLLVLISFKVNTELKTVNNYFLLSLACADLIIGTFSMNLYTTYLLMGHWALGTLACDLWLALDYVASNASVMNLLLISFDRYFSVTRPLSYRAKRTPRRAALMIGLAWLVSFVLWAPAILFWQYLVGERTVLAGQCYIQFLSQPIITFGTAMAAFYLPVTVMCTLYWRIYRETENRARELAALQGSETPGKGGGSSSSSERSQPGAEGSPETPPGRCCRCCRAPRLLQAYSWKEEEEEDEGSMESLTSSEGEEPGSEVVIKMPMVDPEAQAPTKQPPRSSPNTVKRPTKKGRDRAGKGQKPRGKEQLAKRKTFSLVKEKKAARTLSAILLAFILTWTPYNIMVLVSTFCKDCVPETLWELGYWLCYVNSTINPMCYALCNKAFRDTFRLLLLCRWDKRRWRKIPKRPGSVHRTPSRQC
# CHO-K1 Ca ag – counter-screen for M1 agonists: effect in parental CHO-K1 cells. Fluo-8 calcium fluorescence; scaled to maximal ATP response, vehicle zero. 0.48% of 360,000 active. activation, % at 3 µM; in the data active means activation above about 15%;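 further: untransfected CHO-K1 host cells lacking M1 receptor as counterscreen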
# M1 antag – antagonists of human M1 muscarinic receptor; 1.3% of 360,000 active; CHO-K1 hM1, Fluo-8 calcium fluorescence, ACh EC80 antagonist; AID 588852; P11229; inhibition, % at 3 µM;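 active means percent inhibition above its own plate's cutoff, namely the mean of that plate's compound wells plus 3 SD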;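 further: peak over basal fluorescence ratio during 140 s after agonist addition; 0% = ACh EC80 plus DMSO and 100% = DMSO alone without agonist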
# CHRM1 PAM – positive allosteric modulators of human M1 muscarinic receptor. P11229. CHO-K1 hM1, Fluo-8 calcium fluorescence, ACh EC20; 0% = ACh EC20, 100% = maximal ACh. activation, % at 3 µM. 0.088% of 360,000 active. AID 588819; in the data active means activation above about 19%, passing the limit was not always enough
# Numbers without * were called inactive; . = not tested or not shown. Most compounds without a hit are left out; they make up all but 2.3% or so of the library.
SMILES,CHO-K1 Ca PAM,CHO-K1 Ca antag,CHRM1 agonist,CHO-K1 Ca ag,M1 antag,CHRM1 PAM
O=C(CCC(=O)N1CCN(c2ccc(F)cc2)CC1)N1CCN(c2ccc(F)cc2)CC1,8,-5,-1,7,-8,1
O=C(NCCN1CCN(c2ccccc2)CC1)Nc1ccc(Cl)cc1,3,-17,-1,16*,-3,2
CCN(CC)CCNC(=O)c1ccc(NC(=O)c2cccc(S(=O)(=O)N(C)C3CCCCC3)c2)cc1,10,-15,-8,0,100*,-30
CC(=O)N1CCCC(c2cc(C(=O)Nc3ccccc3)no2)C1 (stereo not given),-9,34*,-2,0,-17,6
C=CCN1C(=O)/C(=C/C=C2/N(CC)c3ccc(S(=O)(=O)N(C)C)cc3N2CC)SC1=S,15,-11,17*,8,8,0
COc1cc(/C=C(\C#N)c2nc3ccccc3o2)ccc1O,-21,30*,35*,45*,40*,-15
COC(=O)CNC(=O)COC(=O)/C=C/c1ccc2ccccc2n1,3,13,-2,16*,5,-5
COC(=O)c1ccc(/C=N/NC(=O)c2ccc3nc[nH]c3c2)cc1,-2,-5,0,3,15,-6
OCCNCc1ccc(-c2ccccc2)cc1,2,5,-8,0,-5,3
Cc1ccc(C(C)C)c(OCCNC(=O)c2cncc(Br)c2)c1,11,-3,3,2,4,6
Cc1c(NC(=O)C(C)OC(=O)c2cc(Cl)ccc2O)c(=O)n(-c2ccccc2)n1C (stereo not given),8,-5,-3,0,-6,8
CN1CCN(CC#CCn2c3ccccc3c3ccccc32)CC1,14,-3,-5,5,36*,-21
CN(CC(=O)Nc1ccc(OC(F)(F)F)cc1)C(=O)/C=C/c1cc2c(cc1[N+](=O)[O-])OCO2,7,-11,-6,1,-1,0
CC(C)NC(=O)C1(C)CCCCN1Cc1ccc(OCc2ccccc2)cc1 (stereo not given),18,-6,-8,1,-1,5
Cc1ccc(NC(=O)CN2C(=O)S/C(=C\c3cc(C)n(C)c3C)C2=O)cc1,-8,-2,-4,4,41*,-24
CCN(c1ccccc1C(=O)O)S(=O)(=O)c1ccc2[nH]c(=O)[nH]c2c1,1,5,-4,6,9,-6
O=C(NCc1csc2ccccc12)Nc1cc(Cl)cc(Cl)c1,-18,13,0,4,33*,-21
CCOC(=O)c1c(-c2ccccc2)nnn1-c1nc(OCC)nc(N2CCCCC2)n1,-1,54*,-4,8,3,-10
CCN1/C(=C/c2sc(-c3ccccc3C)c[n+]2C)Sc2ccccc21,-2,34*,-1,11,48*,-17
COc1ccccc1CN1C[C@@H]2C[C@@H](c3[nH]c4c(C)cccc4c3C)N3CCC[C@@]23C1=O,31,-24,1,15*,-10,10
OC1(c2ccc(Cl)cc2)CCN(Cc2c[nH]c3ccccc23)CC1,13,-5,22*,3,-17,-10
O=C(CSc1nnc(-c2cccnc2)n1-c1ccc(SC(F)F)cc1)N1CCCc2ccccc21,-13,24*,-8,0,2,8
COc1c(Cl)c(=O)oc2ccc(Cl)cc12,16,-17,-6,0,-13,7
CCc1nc2ccc(C(=O)NC3CCN(Cc4ccccc4)CC3)cn2c1N(C)Cc1cc2ccccc2s1,15,9,-6,3,12,-8
CC(C)c1c(C(=O)N/N=C/c2cccs2)nnn1-c1nonc1N,-10,3,34*,33*,9,-6
SMILES,CHO-K1 Ca PAM,CHO-K1 Ca antag,CHRM1 agonist,CHO-K1 Ca ag,M1 antag,CHRM1 PAM
Cc1nc2ccc(S(=O)(=O)Nc3cccc(-c4nc5cccnc5s4)c3)cc2s1,-9,30*,3,6,24,-16
Cc1sc2ncnc(SCC(=O)c3ccc4c(c3)OCCO4)c2c1-c1ccccc1,15,-2,-4,0,-4,6
CCN1CCN(c2nc(-c3ccccc3)c3ccccc3n2)CC1,25,-25,-11,3,47*,-29
CC(=O)NS(=O)(=O)c1ccc(NC(=O)[C@@H]2CCCN2S(=O)(=O)c2ccc(Cl)cc2)cc1,5,-11,-2,0,-11,10
Cc1nc2ccccn2c1C(=O)OCC#N,-20,21,-4,0,11,-2
Cc1ccc(-n2c(O)c(C=NCc3ccccn3)c3ccccc3c2=O)cc1,8,4,-8,0,2,5
O=C(CSc1ccc(-c2ccccn2)nn1)N1CCCC1,11,-7,-2,1,-8,10
CC(C)(C)C1CCSC2=NCCC[C@]2(c2ccccc2)C1 (stereo not given in full),15,-22,.,1,.,.
O=C(CSc1nnc(SCc2ccccc2)s1)N/N=C/C=C\c1ccco1,17,9,-6,16*,-5,11
CCN=C1SC(C(=O)NCCc2ccccc2)CC(=O)N1CC (stereo not given),17,3,-1,4,26*,-14
Cc1c(C(=O)OC(C)C(=O)N(C)Cc2ccccc2)oc2ccccc12 (stereo not given),9,-17,-5,4,-8,4
Cc1oncc1C(=O)N1CCCC(CO)(Cc2ccc(F)cc2F)C1 (stereo not given),10,0,-3,12,-6,7
CCCCCOC(=O)C1=C(C)Nc2ncnn2C1c1cccs1 (stereo not given),3,21,-3,4,27*,-9
O=C(OC(C(=O)NCc1ccco1)c1ccc(Cl)cc1)c1cccs1 (stereo not given),2,-9,-5,1,6,-2
COc1ccc(C(=O)NCC(=O)N2CCN(c3ccccc3)CC2)cc1,11,-17,0,1,-15,12
CN(Cc1ccccc1)C(=O)[C@@H]1CCCN1C(=O)[C@@H]1CCCN1C(=O)c1cccc(Cl)c1,1,-16,.,0,.,.
CN(Cc1ccc(C(C)(C)C)cc1)C(=O)C1CCN(C(=O)Nc2ccccc2)CC1,0,-1,-4,5,-6,2
COc1ccc(CNC(=O)C2CCCN2CCc2ccccc2)cc1OC (stereo not given),11,-20,-11,17*,-9,11
